# High-throughput results (PubChem)
# SF-1 inh: blocks the human nuclear receptor SF-1; Q13285; CHO-K1 Gal4-SF-1 LBD luciferase reporter; 0.55% of 65,000 active; AID 525; inhibition, % at 10 µM;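 active = inhibition above the mean inhibition of all tested compounds plus 3 SD, cut at about 48% in these data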;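 also: 0% = SF-1 transfected cells with DMSO and 100% = mock-transfected cells lacking SF-1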
# Target sequence (Q13285 whole entry, looked up, the tested form may be a part): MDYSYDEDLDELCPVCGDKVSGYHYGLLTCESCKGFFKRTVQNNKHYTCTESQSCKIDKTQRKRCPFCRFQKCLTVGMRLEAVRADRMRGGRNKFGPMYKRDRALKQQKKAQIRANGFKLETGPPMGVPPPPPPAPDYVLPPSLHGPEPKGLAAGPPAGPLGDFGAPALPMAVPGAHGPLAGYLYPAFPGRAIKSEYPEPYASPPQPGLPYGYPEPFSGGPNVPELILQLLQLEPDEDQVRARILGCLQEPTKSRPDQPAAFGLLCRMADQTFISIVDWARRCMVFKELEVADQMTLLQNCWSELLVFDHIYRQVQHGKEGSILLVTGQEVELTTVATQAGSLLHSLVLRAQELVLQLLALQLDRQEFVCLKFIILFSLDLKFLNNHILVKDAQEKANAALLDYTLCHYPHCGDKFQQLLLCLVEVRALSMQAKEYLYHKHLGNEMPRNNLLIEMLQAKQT
# * = called active by the depositor. This is one part of a sample in which hits are shown more often than they occur.
SMILES,SF-1 inh
CN(C)CC(C(=O)c1ccccc1)c1ccccc1 (stereo unspecified),68.1*
COCCNC(=O)CSCc1nc(-c2ccc(SC)cc2)oc1C,90.0*
Nc1nc(CSc2ccccn2)nc(Nc2ccccc2)n1,-58.4
COC(=O)c1ccc(CSc2nnnn2-c2ccccc2)o1,5.7
COc1cccc(C(=O)Cn2c(Br)nc3c2c(=O)n(C)c(=O)n3C)c1,12.0
CCOC(=O)c1ccc(NC(=O)CSCc2ccco2)cc1,-4.7
O=c1[nH]c2ccccc2nc1-c1cccs1,-54.2
COc1ccc(N=c2scc(-c3ccc(S(=O)(=O)N4CCOCC4)cc3)n2CCCO)cc1,64.5*
CC1CCc2c(sc(NC(=O)c3noc4c3CCCC4)c2C(N)=O)C1 (stereo unspecified),-49.9
Brc1ccc(-c2nc(-c3ccccc3)no2)o1,-62.6
Cc1cccc(NC(=O)Nc2ccc(C#N)cc2)n1,71.1*
Cc1ccc2cc(CCNC(=O)c3ccco3)c(=O)[nH]c2c1C,-63.3
Nc1c(C(=O)Nc2ccc3c(c2)OCCO3)nnn1CCc1ccccc1,-92.4
O=C(CCS(=O)CCC(=O)NCc1ccccc1)NCc1ccccc1,5.6
CC(C)CN(C(=O)c1ccc(=O)n(C)n1)c1nc2ccccc2s1,-22.8
Cc1nn(-c2nc3ccccc3s2)c(N)c1-c1ccccc1,-60.0
COc1ccc(C2CC(C(F)(F)F)n3nc(C(=O)NCc4cn(C)nc4C)c(Cl)c3N2)cc1 (stereo unspecified),20.3
O=C(OCC(=O)N1CCOCC1)C(c1ccccc1)c1ccccc1,-3.1
Cc1nnc(SCC(=O)N2c3ccccc3CC2C)s1 (stereo unspecified),6.4
CCOC(=O)C1CCCN(c2nc(C)nc3c2oc2ccccc23)C1 (stereo unspecified),17.2
CCc1ccc2[nH]cc(C(=O)N3CCCCCC3)c(=O)c2c1,1.0
C=CCc1c(C)nc(SC)nc1Nc1ccc(C(C)=O)cc1,-14.2
CCOC(=O)CSc1nnc(CNC(=O)c2ccc(OC)cc2OC)n1-c1ccc(OC)cc1,14.3
COc1cccc(-n2c(SCC(=O)NCCc3ccccc3)nnc2-c2ccoc2C)c1,8.2
CC1=CC(=C2C(=O)c3ccccc3C2=O)C=C(C)O1,-41.6
SMILES,SF-1 inh
CCOC(=O)c1c(C)[nH]c(C(=O)Nc2ccc3c(c2)OCO3)c1C,-132.1
Cc1cc(N2CCc3ccccc32)n2ncnc2n1,16.0
CCCNC(=O)c1cc(-c2ccc(Br)cc2)on1,-57.8
Cc1cc(C(=O)Nc2sc3c(c2C#N)CCCC3)no1,-71.0
CCOC(=O)Cn1c(=O)oc2cc(S(=O)(=O)NCc3cccs3)ccc21,9.1
COc1ccc(OC)c(S(N)(=O)=O)c1,-12.7
c1ccc(-c2noc(-c3cccc4ccccc34)n2)cc1,-65.1
Cc1ccc(NC(=O)Cc2nn(C)c(=O)c3ccccc23)cc1F,80.3*
Cc1ccc(SCc2cc(=O)n3[nH]cnc3n2)cc1,3.2
CC(C)NCC(O)Cn1c2c(c3ccccc31)CCc1c-2cnn1-c1ccccc1 (stereo unspecified),52.5*
C(=N\n1cnnc1SCc1ccccc1)/c1ccco1,9.6
COc1ccc(OC)c(NS(=O)(=O)c2ccc(N3CCCC3=O)cc2)c1,52.8*
O[C@@H]1C2CCCC1[C@]1(O)CCCCC1C2 (stereo partly specified),11.5
Cc1cc(C(=O)CSc2nc3ccccc3o2)c(C)n1C1CC1,-61.0
O=C(CSc1nc2cc(Cl)ccc2o1)c1cccs1,-18.5
Cc1cnc(C(=O)Nc2nnc(C(C)C)s2)cn1,-68.5
COc1ccc(CNC(=O)CCc2nc(-c3ccccc3F)no2)c(OC)c1,3.2
O=C(c1ccc(CS(=O)(=O)Cc2ccc(Cl)cc2)o1)N1CCCC1,4.7
COc1cccc(C(=O)Nc2cccc(-c3nnc(-c4ccccc4)o3)c2)c1,-92.1
CC(C)CCn1c(Sc2nc3ccccc3s2)nc2c1c(=O)[nH]c(=O)n2C,11.8
c1c2c(cc3sc(N4CCOCC4)nc13)OCCO2,64.8*
Cc1nc(SCC(=O)Nc2c(C)n(C)n(-c3ccccc3)c2=O)[nH]c(=O)c1Cc1ccccc1,-9.2
COc1ccc(Cl)c(Cn2c(NCC(C)O)nc3c2c(=O)n(C)c(=O)n3C)c1 (stereo unspecified),-6.1
CCN1C(=Nc2ccc(Cl)cc2)SC/C1=C\C(=O)OC,-1.8
O=c1c2ccccc2nnn1CSc1nnc2ccccn12,-77.6
SMILES,SF-1 inh
COc1ccc(CCNc2nnc(Sc3nnnn3-c3ccccc3)s2)cc1OC,68.5*
O=C1CC(NCCN2CCOCC2)C(=O)N1Cc1ccc(N2CCCC2=O)cc1 (stereo unspecified),-3.6
CC(C)CC(NC(=O)OC(C)(C)C)C(=O)NC(C(=O)N1CCCC1C(N)=O)C(C)C (stereo unspecified),12.8
O=C(CCc1nc(-c2ccccc2F)no1)NCCc1ccccc1Cl,-2.1
CCCC(=O)Nc1ccc(NC(=O)c2cccc(OC)c2)nc1,-60.4
COc1ccc(C(=O)Nc2nc3ccccc3[nH]2)cc1OC,-50.2
c1cnc2c(SCc3ccc(-c4nnco4)cc3)cccc2c1,-62.5
CCN1CCc2c(sc3c2c(NCc2ccco2)nc2nnnn23)C1,-2.4
CCOC(=O)C(C)Oc1cccc2c(=O)n(CC(=O)NCc3ccc4c(c3)OCO4)ccc12 (stereo unspecified),83.1*
Cn1c(=O)c2c(ncn2CCCNC2=CC(C)(C)CC(=O)C2)n(C)c1=O,8.4
C=CCNc1ncnc2c1cnn2-c1ccc(Cl)cc1,-49.8
COC(=O)c1ccc(NC(=O)CN(c2ccc(OC)cc2)S(C)(=O)=O)cc1,-74.8
N#Cc1c(NC(=O)CSc2ncn[nH]2)sc2c1CCCCC2,88.2*
COc1ccc2nc(N3CCCCC3)c(C#N)cc2c1,-50.0
COC(=O)C1=CN(C2CC2)C=C(C(=O)OC)C1c1ccccc1OC,-6.1
FC(F)(F)c1ccc(N2CCN(c3cc(-c4ccccc4)nc4ncnn34)CC2)nc1,71.1*
CCOc1cc(N2CCOCC2)c(OCC)cc1NC(=O)CSc1cccc[n+]1[O-],-7.7
C=CCOC(=O)c1sc(NC(=O)c2ccco2)nc1C,-92.6
Cc1ccc(S(=O)(=O)N2CCN(C(=O)CN3CCN(C)CC3)C2)cc1,7.2
CCOC(=O)CSC(CC)C(=O)Nc1nnc(C(C)C)s1 (stereo unspecified),-18.3
O=C1CCCC2=C1C(c1ccco1)Nc1ccc3ccccc3c12 (stereo unspecified),4.4
c1ccc(OCCSc2ncnc3nc[nH]c23)cc1,-24.0
CCOc1ccc(-c2nc(CSCC(=O)NCc3ccco3)c(C)o2)cc1,94.5*
CC(C)CCSc1nc(N)c(C#N)cc1C#N,-3.4
CCOC(=O)C1=C(C)Nc2ncnn2C1/C=C/c1ccccc1 (stereo unspecified),0.6
SMILES,SF-1 inh
CC(C)(C)c1ccc(-c2conc2N)cc1,-51.6
COc1ccc(-n2ncc3c(N4CCCCC4)ncnc32)cc1,83.9*
c1ccc(N2CCN(c3nc(-c4ccccn4)nc4ccccc34)CC2)cc1,51.8*
O=C(Nc1cccc(-c2nc3ccccc3[nH]2)c1)c1ccco1,-27.7
CCNc1nc2c(c(=O)n(C)c(=O)n2C)n1Cc1ccc(Cl)cc1,54.0*
COc1ccc2c(c1)c(C(=O)CNc1nc(C)cs1)c(C)n2C,6.2
CCOC(=O)CSc1nc2cc(C(=O)NCc3ccco3)ccc2c(=O)n1-c1ccc(F)cc1,51.4*
CCn1c(SCC(=O)NCCOc2ccccc2)nc2ccccc2c1=O,6.9
Fc1ccc2[nH]c3c(N4CCN(c5ccccc5)CC4)ncnc3c2c1,59.6*
CC(C)Cc1cc(C(=O)N2CCN(c3ccc(F)cc3)CC2)no1,-1.2
Fc1ccc(Nc2nc(N3CCOCC3)c3ccccc3n2)cc1,19.2
C=C(C)CSC1=C(C#N)C(c2ccccc2)CC(=O)N1 (stereo unspecified),10.0
ClC(Br)=C(n1cnc2ccccc21)n1cnc2ccccc21,10.1
